LASV entry inh: inhibitors of Lassa virus binding or cell entry; Lassa virus pseudotype entry inhibition, cell reporter; Potency, µM (top dose mostly 37.9 µM), for the others: at the top dose activity change, negative = inhibition, most hits filed as inhibitors; hit rate 1.2% among 300,000; calls by dose curve; tested in HEK293 cells; further: potency means the concentration at half of the fitted maximal effect; on the % scale 0 is the no-effect control and ±100 the full control effect; nearly all actives have a fitted effect of over 50% in size
Cycloheximide cs: counter-screen hit for Shiga toxin inhibitors, cycloheximide; cell reporter, cycloheximide protein synthesis inhibition counterscreen; max response, %; hit rate 12% among 300,000; in the data active means max response mostly above about 13%, no sharp cut-off; inactive means mostly below about 14%; further: read at 38.3 µM for the half of the compounds with a filed dose; 0% is about no effect
Shiga inhibitor: Shiga toxin inhibition; Vero cells, Shiga toxin protein synthesis inhibition reporter; inhibition, % at 38.7 µM; hit rate 9.2% among 290,000; AID 2315; in the data active means inhibition mostly above about 28%, no sharp cut-off; inactive means mostly below about 43%; further: 0% is about no effect
MARV entry inh: blocks Marburg virus binding to or entry into cells; hit rate 1.8% among 300,000; Potency, µM (highest dose often 37.8 µM), for inactives: at the highest dose activity change, negative = inhibition, most hits filed as inhibitors; Marburg virus pseudotyped entry inhibition, cell reporter; AID 540276; calls by dose curve; tested in HEK293 cells; further: potency means the concentration at half of the fitted maximal effect; on the % scale 0 is the no-effect control and ±100 the full control effect
Starred values were filed as active, the others as inactive; [ ] = another dose, or the depositor's remark. This is a sample that favours compounds with a hit; in the whole collection about 12% have one here.

How did Cc1ccc(COn2c(-c3ccc(Cl)cc3)nc3ccc([N+](=O)[O-])cc32)cc1 do in these assays?
LASV entry inh: 24%; Cycloheximide cs: 49*; Shiga inhibitor: 105*; MARV entry inh: inconclusive

Results for CSc1ccccc1NC(=O)CSc1nnc(Cc2ccccc2)o1 ?
LASV entry inh: -12%; Cycloheximide cs: -2; Shiga inhibitor: -3; MARV entry inh: 3%[46.1 µM]

Results for FC(F)(F)c1ccc(Cl)c(NC(=S)NC2CC2)c1 ?
LASV entry inh: 1%; Cycloheximide cs: -2; Shiga inhibitor: -11; MARV entry inh: 25%

Results for CC1=NS(=O)(=O)NC(C)(C)C1 ?
LASV entry inh: 19%; MARV entry inh: -3%

Results for O=C1CCSC2(C(=O)N(Cc3ccc(F)cc3)c3ccccc32)N1c1ccc(F)c(F)c1 (stereo not given) ?
LASV entry inh: 15%[46.1 µM]

What do the screens show for `S=C(Nc1ccccc1)Nc1ccc(Cl)cn1`?
LASV entry inh: -26%; Cycloheximide cs: 25*; Shiga inhibitor: 57; MARV entry inh: 0%[46.1 µM]

How did N/C(=N\OC(=O)CC(c1ccccc1)c1ccccc1)c1cccnc1 do in these assays?
Cycloheximide cs: -2; Shiga inhibitor: 10

How did O=C(N/N=C/c1ccncc1)c1ccc(COc2cccc3cccnc23)cc1 do in these assays?
LASV entry inh: 3%[46.1 µM]; Cycloheximide cs: 12; Shiga inhibitor: 30; MARV entry inh: inconclusive

How did O=C(Nc1nccs1)c1ccc(Cl)c([N+](=O)[O-])c1 do in these assays?
Cycloheximide cs: 43*; Shiga inhibitor: 43

How did CCOC(=O)c1n[nH]c2ccccc12 do in these assays?
LASV entry inh: 15%; Cycloheximide cs: -2; Shiga inhibitor: -29; MARV entry inh: -16%

Results for CCOc1ccc2nc(NC(=O)CSc3nc(-c4ccccc4)c(C#N)c(=O)[nH]3)sc2c1 ?
LASV entry inh: -3%; Cycloheximide cs: 41*; Shiga inhibitor: 39*; MARV entry inh: 0%[46.1 µM]

What do the screens show for `COC(=O)c1ccc(COc2ccccc2/C=N/O)o1`?
LASV entry inh: 5%; Cycloheximide cs: 6; Shiga inhibitor: 31; MARV entry inh: -19%[46.1 µM]

Results for CN(C)c1ccc(CNc2ncnc3sccc23)cc1 ?
LASV entry inh: 3.5µM*; Cycloheximide cs: 2; Shiga inhibitor: 14; MARV entry inh: inconclusive

How did CCc1cc2c(=O)[nH]c(N3CCCC3)nc2s1 do in these assays?
LASV entry inh: inconclusive; Cycloheximide cs: 28*; Shiga inhibitor: active; MARV entry inh: 21%

Results for CNc1nc(-c2ccccc2)[n+](-c2ccc(C)cc2)s1 ?
LASV entry inh: 27%; Cycloheximide cs: 30*; Shiga inhibitor: 135*; MARV entry inh: 3%

Results for Cc1cc(=O)[nH]c(S/C=C/c2ccccc2)n1 ?
LASV entry inh: inconclusive; Cycloheximide cs: 28*; Shiga inhibitor: 58*; MARV entry inh: 3%

Results for COc1ccc(CCN2CC(C(=O)N3CCCCCC3)CCC2=O)cc1 (stereo not given) ?
LASV entry inh: -10%; Cycloheximide cs: 15; Shiga inhibitor: -29; MARV entry inh: 4%

Results for O=C(Cn1ncn2c(cc3cc(F)ccc32)c1=O)NC1CCCCC1 ?
MARV entry inh: -15%[46.1 µM]

Results for COc1cc(OC)c(OC)cc1/C=C/c1nc2cc3ccccc3cc2c(=O)n1-c1ccc(F)cc1F ?
LASV entry inh: -20%[46.1 µM]

Results for Cc1ccc(CCN2CC(C(=O)NC3CCCCC3)CC2=O)cc1 (stereo not given) ?
Cycloheximide cs: 30*; Shiga inhibitor: 4

What do the screens show for `CC(=CC(=O)c1ccccc1)c1ccccc1`?
LASV entry inh: 8%[46.1 µM]; MARV entry inh: 15%[46.1 µM]

What do the screens show for `Fc1ccc(CNc2ccc(CNc3ncn[nH]3)cc2)cc1`?
LASV entry inh: 1%; Cycloheximide cs: 22*; Shiga inhibitor: 26; MARV entry inh: 7%

How did Cc1ccc(C(=O)/C=C/c2ccc3c(c2)OCCO3)c(O)c1 do in these assays?
LASV entry inh: 11%; Cycloheximide cs: 40*; Shiga inhibitor: 86*; MARV entry inh: 6%[46.1 µM]

Results for CCOC(=O)c1ccc(NC(=O)C2C3C=CC(O3)C2C(=O)O)cc1 (stereo not given) ?
Cycloheximide cs: 13; Shiga inhibitor: 29

What do the screens show for `O=C(NC1=NCCS1)c1sc2cc(Cl)cc(Cl)c2c1Cl`?
LASV entry inh: -4%; Cycloheximide cs: -3; Shiga inhibitor: 9; MARV entry inh: inconclusive

Results for CCC(C)c1ccc(OCc2ccc(C(=O)OC)o2)cc1 (stereo not given) ?
LASV entry inh: -23%; Cycloheximide cs: 101*; Shiga inhibitor: 149*; MARV entry inh: inconclusive

What do the screens show for `Cc1ccc(-c2csc(Nc3ccc(C(=O)O)cc3)[n+]2Cc2ccccc2)cc1`?
LASV entry inh: -6%[46.1 µM]; Cycloheximide cs: 5; Shiga inhibitor: 19; MARV entry inh: inconclusive

Results for Cc1ccc(NC(=O)c2cccs2)cc1 ?
LASV entry inh: -2%; Cycloheximide cs: 53*; Shiga inhibitor: 81; MARV entry inh: -5%

What do the screens show for `Cc1ccc(NC(=O)Cc2c(C(=O)O)c(C)cn2C)cc1Cl`?
LASV entry inh: 5%[46.1 µM]

Results for CCN(CC)c1ccc(/C=C2\SC(=O)N(C(C)C)C2=O)o1 ?
LASV entry inh: inconclusive; Cycloheximide cs: -2; Shiga inhibitor: -10; MARV entry inh: 11µM*

How did CCOc1ccc(Nc2nc(N)c3ccccc3n2)cc1 do in these assays?
LASV entry inh: inconclusive; Cycloheximide cs: 0; Shiga inhibitor: 11; MARV entry inh: 4.5µM*

How did c1ccc(CSc2ccc(-c3cccs3)nn2)nc1 do in these assays?
LASV entry inh: -14%; Cycloheximide cs: 44*; Shiga inhibitor: 51*; MARV entry inh: -26%

Results for CCc1cc2c(=O)n(CC(C)C)cnc2s1 ?
LASV entry inh: 5%; Cycloheximide cs: 48*; Shiga inhibitor: 63*; MARV entry inh: -3%

Results for O=c1nc(SCc2ccccc2Cl)nc(-c2ccc(Cl)cc2)[nH]1 ?
LASV entry inh: 5%; Cycloheximide cs: -4; Shiga inhibitor: 1; MARV entry inh: 0%[14.2 µM]

Results for CCOC(=O)Cn1nc(NC(=O)c2ccc3c(c2)OCO3)cc1C ?
LASV entry inh: -14%; Cycloheximide cs: -2; Shiga inhibitor: 7; MARV entry inh: -7%

How did CCN(CC)S(=O)(=O)c1ccc(C(=O)NCC2CCCCC2)cc1 do in these assays?
LASV entry inh: 7.1µM*; Cycloheximide cs: 19; Shiga inhibitor: -7; MARV entry inh: 0%[46.1 µM]

Results for CCN1CCc2c(sc(NC(=O)CN3C(=O)c4ccccc4C3=O)c2C(N)=O)C1 ?
LASV entry inh: 11%; Cycloheximide cs: -1; Shiga inhibitor: 24; MARV entry inh: -1%

What do the screens show for `Cc1cc2c(=O)n(C)c(SCC(=O)Nc3ccccc3)nc2s1`?
Cycloheximide cs: 22*; Shiga inhibitor: 55*; MARV entry inh: 23%[46.1 µM]

Results for C=CCNC(=O)c1onc(CSc2ccc(F)cc2)c1C(=O)NCCOC ?
Cycloheximide cs: -2; Shiga inhibitor: -4

How did COc1cc(Cl)ccc1OCc1cc(C(=O)N(C)C2CCOC2)no1 (stereo not given) do in these assays?
Cycloheximide cs: 37*; Shiga inhibitor: 60*

Screening results as filed in PubChem BioAssay.
